Broadly, the inhibition is the relative decrease from the control value, in per cent.

Results on eight compounds are retold here after PubChem BioAssay.

Assay [1] is described as follows: inhibitors of TNFa-induced NFkB p65 translocation, primary screen, imaging, HUVEC, MLSMR starter and 10KST1 sets (AID 438;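 active = inhibition above 20% together with a positive visual image hit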;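 also: compound added about 3h40 before a 20 min TNFalpha stimulation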;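 as to inhibition: signal is the nuclear over cytoplasmic p65 intensity ratio per well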). Conditions: HUVEC TNFa-induced p65 nuclear translocation; cell count: measured here: nuclei count (cytotoxicity indicator), at 2.08 µM; inhibition: at 2 µM, stronger effect = higher value, 0% TNFa-plus-vehicle, 100% no-TNFa wells.
A short description of assay [2]: inhibitors of mutant huntingtin aggregation, primary screen, imaging, exon1htt(103Q)mCFP cells, high-content imaging (AID 483;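 active = visual image review flags a hit and inhibition of aggregation exceeds 20%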;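 also: compound exposure lasted 3 days before fixation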;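 as to nuclei count: percent of the per-plate median nuclei count of sample wells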). Conditions: exon1htt(103Q)mCFP cell line, aggregate imaging, at 2 µM; inhibition of aggregation: stronger effect = higher value; nuclei count: measured here: cell count, toxicity.
A short description of assay [3]: inhibitors of E-selectin induction by TNFa, primary screen, imaging, HUVEC, immunofluorescence, MLSMR starter and 10KST1 sets (AID 487;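 active = visually confirmed hit in the image check and inhibition above 20%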;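 as to inhibition: signal is fraction of cell area covered by stained E-selectin grains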;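 as to nuclei count: 100% = median nuclei count of all wells on the same plate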). Conditions: HUVEC TNFalpha-induced E-selectin immunofluorescence imaging, at 2 µM; inhibition: stronger effect = higher value; nuclei count: measured here: cell number, toxicity.
Assay [4] addresses Voltage-gated potassium channel subunit beta-2 (Rattus norvegicus) (UniProt P62483). Put plainly: KvBeta enzyme negative modulators, primary screen, biochemical, NADPH fluorescence (AID 622;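 active = fluorescence slope higher than the sample average by over 3 SD, cut at about -0.22 in these data, passing the limit was not always enough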;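 also: slope of raw intensity against log time taken from 70 to 1610 s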). Conditions: recombinant KvBeta, 4-cyanobenzaldehyde reduction, at 10 µM, stronger effect = higher value.
Assay [5] has the same target. Put plainly: KvBeta positive modulators, primary screen, biochemical, NADPH fluorescence (AID 623).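 Also: fluorescence intensity change per second fitted from 20 to 320 s.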 The note with it: Recombinant KvBeta, NADPH fluorescence decrease slope, 10 min; at 10 µM; stronger effect = lower value.
The target of assay [6] is Alpha-2C adrenergic receptor (Homo sapiens) (UniProt P18825). Put plainly: modulators of alpha2C/GIRK thallium flux, primary screen, cell-based, HEK293 alpha2C/GIRK1/2 (AID 624;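 active = fluorescence slope after compound addition differing from the mean of all screened samples at 99.7% confidence, in either direction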;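 also: slope of fluorescence ratio to pre-addition baseline per second over 15 to 24 s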). Conditions: thallium flux BTC fluorescence, at 10 µM, actives lie on both sides.
Assay [7] in a line: inhibitors of Sendai virus-induced IRF3 signaling, primary screen, TLR/RLR signaling modifier project, cell-based, Sendai virus stimulus, luciferase, 10K MLSCN set (AID 602276;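 active = inhibition at or above 50% at 10 µM; inactive = inhibition below 50%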;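 also: firefly luciferase from ISG56 promoter only with Renilla not read in this screen; 0% = Sendai virus plus DMSO and 100% = medium plus DMSO without virus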). The note with it: HEK293 RL24 IRF3 luciferase reporter, at 10 µM, stronger effect = higher value. On the technique in general: In a reporter assay the amount or activity of a reporter protein is the signal.
The nature of assay [8]: inhibitors of poly I:C-induced TLR3 signaling, primary screen, cell-based, poly I:C stimulus, luciferase, 10K MLSCN set (AID 602277;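 active = inhibition of the reporter signal at or above 50%; inactive = inhibition below 50%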). Conditions: HEK293-TLR3 RL24 IRF3 luciferase reporter, at 10 µM, stronger effect = higher value.

Calls of active or inactive are those of the source.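 The calls were made as follows, unless noted: active = NADPH fluorescence slope more negative than the mean of all samples by about 3 SD, 99.7% confidence; inactive = the rest.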

Voltage-gated potassium channel subunit beta-2 (Rattus norvegicus), sequence (P62483 whole entry, looked up): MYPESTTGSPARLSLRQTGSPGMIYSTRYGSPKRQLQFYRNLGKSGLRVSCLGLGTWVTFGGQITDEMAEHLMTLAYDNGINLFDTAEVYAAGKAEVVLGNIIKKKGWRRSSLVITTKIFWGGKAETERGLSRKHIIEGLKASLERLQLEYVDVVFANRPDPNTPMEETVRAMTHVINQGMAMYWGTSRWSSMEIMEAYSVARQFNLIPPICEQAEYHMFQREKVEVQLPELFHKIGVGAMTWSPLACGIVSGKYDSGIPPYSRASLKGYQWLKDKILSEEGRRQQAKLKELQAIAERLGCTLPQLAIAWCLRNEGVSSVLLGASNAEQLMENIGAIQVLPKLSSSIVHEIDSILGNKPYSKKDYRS
Alpha-2C adrenergic receptor (Homo sapiens), sequence (P18825 whole entry, looked up): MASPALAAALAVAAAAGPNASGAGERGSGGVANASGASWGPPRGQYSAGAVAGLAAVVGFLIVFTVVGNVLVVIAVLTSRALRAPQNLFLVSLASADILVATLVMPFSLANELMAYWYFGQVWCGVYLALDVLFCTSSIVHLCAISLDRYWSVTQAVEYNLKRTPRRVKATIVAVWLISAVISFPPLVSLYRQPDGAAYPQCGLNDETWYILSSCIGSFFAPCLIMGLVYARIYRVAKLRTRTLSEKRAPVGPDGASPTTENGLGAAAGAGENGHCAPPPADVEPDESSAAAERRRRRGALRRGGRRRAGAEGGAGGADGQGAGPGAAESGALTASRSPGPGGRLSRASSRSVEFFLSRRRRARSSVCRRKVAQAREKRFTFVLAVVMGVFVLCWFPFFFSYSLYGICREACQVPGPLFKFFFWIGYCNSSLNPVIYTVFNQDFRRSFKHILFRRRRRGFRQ

For the compound `Cc1noc(C)c1COc1cccc(C(=O)Nc2ccc(C#N)cc2)c1`, the cell count in assay [1] came out at 422. In addition, the inhibition in assay [1] is 0.4% (inactive); in assay [3], -15.6% (inactive); in assay [7], 2.49% (inactive); in assay [8], -0.298% (inactive). Moreover, in assay [2], the inhibition of aggregation was 3.1% (inactive). Further, the figures for the nuclei count in assay [2] and in assay [3] were 94.2% and 106%, respectively. Also, the fluorescence slope in assay [4] is -0.455 (inactive). Moreover, the NADPH fluorescence slope in assay [5] is -4.9e-05 (inactive). In addition, the slope in assay [6] is 0.00473 (inactive).
Turning to `COc1cccc(C(=O)CN2CCC(NC(=O)NC3CCCCC3)CC2)c1`, the cell count in assay [1] was 513. The inhibition was -25.5% (inactive) in assay [1], -26.9% (inactive) in assay [3], 7.64% (inactive) in assay [7] and -12.8% (inactive) in assay [8]. In addition, the inhibition of aggregation in assay [2] was 10.5% (inactive). For the same compound, the nuclei count came out at 51.6% in assay [2] and 114% in assay [3]. Also, in assay [4], the fluorescence slope was -0.393 (inactive). The NADPH fluorescence slope in assay [5] was -3.8e-05 (inactive). In assay [6], the slope was 0.00349 (inactive).
As to `CC(C)Cc1nnc(NS(=O)(=O)c2ccc(Cl)cc2)s1`, the cell count in assay [1] turned out to be 652. Moreover, the inhibition was 5.4% (inactive) in assay [1], -21.2% (inactive) in assay [3], 12.6% (inactive) in assay [7] and 27.6% (inactive) in assay [8]. In addition, the inhibition of aggregation in assay [2] is -9.3% (inactive). In addition, the nuclei count in assay [2] and in assay [3] was 112% throughout. Further, the fluorescence slope in assay [4] is -0.541 (inactive). Further, the NADPH fluorescence slope in assay [5] was 4.8e-06 (inactive). Also, the slope in assay [6] was 0.0081 (inactive).
On to `CCCCSc1nnc([C@H](C)NC(=O)OC(C)(C)C)o1`, for which the cell count in assay [1] was 345. Also, the inhibition in assay [1] is 0.2% (inactive); in assay [3], -34.4% (inactive); in assay [7] it was 11.6% (inactive); in assay [8], 14.8% (inactive). Besides, in assay [2], the inhibition of aggregation is -2.7% (inactive). The nuclei count in assay [2] came to 104%; in assay [3], 112%. Besides, in assay [4], the fluorescence slope is -0.266 (inactive). Besides, the NADPH fluorescence slope in assay [5] is -2.9e-05 (inactive). Besides, the slope in assay [6] is 0.00436 (inactive).
Consider `Cc1cc(C(=O)NCc2cccnc2)no1`, for which the cell count in assay [1] was 337. Further, the inhibition in assay [1] is 4.2% (inactive); in assay [3], 7.8% (inactive); in assay [7], 11.1% (inactive); in assay [8], 14.3% (inactive). In addition, in assay [2], the inhibition of aggregation is 6.9% (inactive). Further, the nuclei count in assay [2] was found to be 105%; in assay [3], 102%. Further, the fluorescence slope in assay [4] is -0.5 (inactive). Besides, the NADPH fluorescence slope in assay [5] was -8.2e-06 (inactive). In addition, the slope in assay [6] is 0.00709 (inactive).
For the compound `Cc1ccc(-c2cc(C(F)F)nc(NCC3CCCO3)n2)cc1` (stereo not drawn), the cell count in assay [1] was found to be 647. For the same compound, the inhibition in assay [1] is 1.4% (inactive); in assay [3], -135% (inactive); in assay [7], -25.4% (inactive); in assay [8], -60.9% (inactive). Also, in assay [2], the inhibition of aggregation is 15.9% (inactive). For the same compound, the nuclei count was determined as 87.5% in assay [2] and 128% in assay [3]. Moreover, in assay [4], the fluorescence slope was -0.524 (inactive). Also, the NADPH fluorescence slope in assay [5] is 1.3e-05 (inactive). In addition, the slope in assay [6] is 0.00547 (inactive).
Turning to `CCOc1cc(C2CC(=O)N3CN(C4CCCCC4)CSC3=C2C#N)ccc1O` (stereo not drawn), the cell count in assay [1] worked out at 818. For the same compound, the inhibition in assay [1] was 2.3% (inactive); in assay [3], -31.4% (inactive); in assay [7], 11.2% (inactive); in assay [8] it was 19.8% (inactive). The inhibition of aggregation in assay [2] is -24.4% (inactive). The nuclei count in assay [2] came to 114%; in assay [3], 110%. Moreover, the fluorescence slope in assay [4] was -0.607 (inactive). Further, the NADPH fluorescence slope in assay [5] was 1.8e-05 (inactive). Besides, in assay [6], the slope is 0.00576 (inactive).
`CN=C(Nc1cc(C)nn1-c1ccccc1)c1ccccc1`: in assay [1], the cell count was determined as 455. Also, the inhibition in assay [1] was 0.5% (inactive); in assay [3], 23% (inactive); in assay [7], 12.8% (inactive); in assay [8] it was 17.1% (inactive). Further, in assay [2], the inhibition of aggregation was -5.8% (inactive). The nuclei count in assay [2] was determined as 114%; in assay [3], 90.5%. The fluorescence slope in assay [4] is -0.519 (inactive). Further, the NADPH fluorescence slope in assay [5] is -2.6e-05 (inactive). Besides, the slope in assay [6] is 0.00474 (inactive).
